For assay [1], the target named is Glucocorticoid receptor (Homo sapiens) (UniProt P04150). The assay can be described thus: ATG_GR_TRANS: Attagene TRANS-FACTORIAL HepG2 Assay for human Glucocorticoid Receptor (GR) (AID 2282978; active = hit-call score of the fitted dose curve at least 0.9, where 1 is the maximum;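 also: activators score as hits since higher reporter transcript over DMSO is fitted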). Particulars: HepG2 Attagene TRANS GR reporter, mRNA transcription. The method, boiled down:
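Multiplexed TRANS reporter system, HepG2; 24 h exposure; RNA → oligo(dT) RT → reporter-specific PCR → 6-FAM primer extension → HpaI cut → CE fluorescence. Gain-of-signal vs DMSO.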

The target of assay [2] is Oxysterols receptor LXR-beta (Homo sapiens) (UniProt P55055). The assay can be described thus: ATG_LXRb_TRANS: Attagene TRANS-FACTORIAL HepG2 Assay for human Liver X Receptor beta (LXRb) (AID 2282981; active = hit-call score of the fitted dose curve at least 0.9, where 1 is the maximum). The note with it: HepG2 Attagene TRANS GAL4-LXRb reporter, mRNA. The method, boiled down: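 Liver-derived HepG2 cells transfected with Gal4-responsive reporters were dosed for 24 h. Activation was scored as rise in reporter mRNA, by RT-PCR and capillary electrophoresis, above DMSO baseline.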

Assay [3] concerns the target Hepatocyte nuclear factor 4-alpha (Homo sapiens) (UniProt P41235). The assay can be described thus: ATG_HNF4a_TRANS: Attagene TRANS-FACTORIAL HepG2 Assay for human Hepatocyte Nuclear Factor 4 alpha (HNF4a) (AID 2282982; active = hit-call score of the fitted dose curve at least 0.9, where 1 is the maximum). The note with it: HepG2 HNF4a transactivation reporter, mRNA readout. In outline: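 Using HepG2 liver cells transfected with GAL4-UAS reporter units, chemical-induced mRNA increases were assessed after 24 hours. Fluorescent RT-PCR fragments were separated by capillary electrophoresis and compared with DMSO negative controls.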

Assay [4] can be described thus: ATG_M_06_TRANS: Attagene TRANS-FACTORIAL HepG2 Assay for M06 Transcription Factor (Internal Marker) (AID 2282983; active = hit-call score of the fitted dose curve at least 0.9, where 1 is the maximum;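 also: reporter transcript level by RT-PCR then capillary electrophoresis fluorescence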). The note with it: HepG2 Attagene TRANS M06 internal marker reporter. The method, boiled down:
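In this multiplexed HepG2 system, compounds are incubated 24 h with cells carrying GAL4-UAS reporter units. Reporter RNA is amplified and resolved by capillary electrophoresis, and induction is scored against DMSO.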

Assay [5] in a line: ATG_M_32_TRANS: Attagene TRANS-FACTORIAL HepG2 Assay for M32 Transcription Factor (Internal Marker) (AID 2282984; active = hit-call score of the fitted dose curve at least 0.9, where 1 is the maximum;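 also: transcript level of a background control reporter unit measured by RT-PCR and capillary electrophoresis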). The note with it: HepG2 Attagene TRANS M32 internal marker reporter. In outline: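 Fluorescence-detected mRNA induction, HepG2 liver cells, 24 h after dosing. Multiple GAL4-UAS reporter units introduced by transient transfection; background-control endpoint analysed for gain of signal against DMSO.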

Assay [6] deals with Nuclear receptor subfamily 4 group A member 2 (Homo sapiens) (UniProt P43354). In words: ATG_NURR1_TRANS: Attagene TRANS-FACTORIAL HepG2 Assay for human Nuclear Receptor Related Protein 1 (NURR1) (AID 2282985; active = hit-call score of the fitted dose curve at least 0.9, where 1 is the maximum). Particulars: HepG2 Attagene TRANS reporter, mRNA readout. The method, boiled down: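 Chimeric NR-Gal4 proteins were expressed in human HepG2 cells bearing GAL4-UAS reporter units, and induced reporter mRNA was quantified 24 h post-dosing by RT-PCR and capillary electrophoresis.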

Assay [7] concerns the target Transcriptional activator Myb (Homo sapiens) (UniProt P10242). In words: ATG_Myb_CIS: Attagene CIS-FACTORIAL HepG2 Assay for human Myeloblastosis (Myb) Proto-Oncogene Transcription Factor (AID 2282986). Particulars: HepG2 Attagene CIS-FACTORIAL Myb reporter transcription; actives raise or lower the signal. The method, boiled down: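 Endogenous transcription factor activity at a Myb-responsive cis element is reported in human liver HepG2 cells after 24 h chemical treatment. Reporter mRNA is detected by RT-PCR and capillary electrophoresis fluorescence, with DMSO as baseline.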

The target in assay [8] is Nuclear respiratory factor 1 (Homo sapiens) (UniProt Q16656). The assay can be described thus: ATG_NRF1_CIS: Attagene CIS-FACTORIAL HepG2 Assay for human Nuclear Respiratory Factor 1 (NRF1) Orphan Gene (AID 2282987). Particulars: HepG2 NRF1 cis-element reporter, Attagene multiplex; actives raise or lower the signal. The method, boiled down: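 Human hepatoma HepG2 cells carrying transfected promoter-regulated reporter units were incubated with test chemicals for 24 h. Reporter transcripts were measured by RT-PCR plus capillary electrophoresis, and endpoints derived by bidirectional fitting with DMSO as baseline.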

Assay [9] can be described thus: ATG_NFI_CIS: Attagene CIS-FACTORIAL HepG2 Assay for human Nuclear Factor I (NFI) (AID 2282989). The note with it: HepG2 cis-regulatory reporter, NFI response element transcription; actives raise or lower the signal. In outline:
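HepG2 cells transiently transfected with cis-element-driven multiplexed reporter transcription units, dosed for 24 h. Reporter mRNA quantified by RT-PCR, fluorescent labelling, HpaI digestion and capillary electrophoresis; bidirectional fit versus DMSO baseline.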

In assay [10] the target is Myc proto-oncogene protein (Homo sapiens) (UniProt P01106). In words: ATG_Myc_CIS: Attagene CIS-FACTORIAL HepG2 Assay for human Myelocytomatosis (Myc) Proto-Oncogene Transcription Factor (AID 2282990). The note with it: HepG2, Attagene cis-reporter transcription factor activity; actives raise or lower the signal. The method, boiled down: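 HepG2 cells transiently transfected with multiple cis-promoter-driven reporter transcription units, so endogenous TF activity is read. After 24 h compound exposure, reporter mRNA was quantified by RT-PCR, 6-FAM labelling, HpaI digestion and capillary electrophoresis; bidirectional fit versus DMSO.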

Assay [11] in a line: ATG_Oct_MLP_CIS: Attagene CIS-FACTORIAL HepG2 Assay for human Octamer-Binding Transcription Factor (Oct) (AID 2282993). Particulars: HepG2 Attagene cis-factorial Oct reporter, mRNA; actives raise or lower the signal. In outline:
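HepG2 cells transiently transfected with cis-promoter-driven multiplexed reporter transcription units, dosed for 24 h. Reporter mRNA quantified by RT-PCR, fluorescent labelling, HpaI digestion and capillary electrophoresis; bidirectional fits versus DMSO baseline.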

The target in assay [12] is Cellular tumor antigen p53 (Homo sapiens) (UniProt P04637). The assay can be described thus: ATG_p53_CIS: Attagene CIS-FACTORIAL HepG2 Assay for human p53 Transcription Factor (AID 2282994). Particulars: HepG2 p53 cis-element reporter, Attagene mRNA; actives raise or lower the signal. The method, boiled down: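 Transiently transfected HepG2 (multiple cis reporter transcription units); exposure 24 h; reporter RNA via RT-PCR, 6-FAM extension, 2 h HpaI digest at 37 C, CE detection; DMSO baseline.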

Assay [13] addresses Oxysterols receptor LXR-alpha (Homo sapiens) (UniProt Q13133). In words: ATG_LXRa_TRANS: Attagene TRANS-FACTORIAL HepG2 Assay for human Liver X Receptor alpha (LXRa) (AID 2282980; active = hit-call score of the fitted dose curve at least 0.9, where 1 is the maximum). The note with it: HepG2 Attagene TRANS reporter, LXRa transactivation. In outline: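 HepG2 cells were transiently transfected with multiplexed reporter units driven by chimeric LXRa–GAL4 fusion proteins, then dosed for 24 h. Reporter mRNA was quantified by RT-PCR, fluorescent labelling and capillary electrophoresis; gain of signal fitted against DMSO baseline.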

Assay [14] in a line: ATG_NRF2_ARE_CIS: Attagene CIS-FACTORIAL HepG2 Assay for human Nuclear Factor Erythroid 2 Related Factor 2 (NFR2) response to Antioxidant Response Elements (ARE) (AID 2282992).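 As to AC50: reporter mRNA level measured by RT-PCR and capillary electrophoresis fluorescence.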 The note with it: HepG2 Attagene ARE/NRF2 reporter, transcription factor activity; actives raise or lower the signal. The method, boiled down:
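Fluorescence intensity of reporter-specific cDNA fragments, separated by capillary electrophoresis, reflects mRNA induction in transfected HepG2 cells at 24 h. Activity is fitted bidirectionally, DMSO serving as baseline.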

Assay [15] can be described thus: ATG_NF_kB_CIS: Attagene CIS-FACTORIAL HepG2 Assay for human Nuclear Factor Kappa B (NF-kB) (AID 2282991). Particulars: HepG2 Attagene cis-factorial NF-kB reporter mRNA; actives raise or lower the signal. In outline: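 Multiplexed cis-reporter assay in transiently transfected HepG2. 24 h treatment; RNA isolated, RT-PCR, labelled fragments resolved by CE. DMSO baseline.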

Assay [16] can be described thus: BSK_3C_TissueFactor: BioMAP Diversity Plus: 3C Assay for Tissue Factor Biomarker Activity (AID 2282997). Particulars: BioMAP 3C HUVEC, tissue factor biomarker readout; actives raise or lower the signal. The method, boiled down: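 Readout: Tissue Factor ELISA. Cells: human primary umbilical vein endothelium. Time: 24 h after dosing. Analysis: bidirectional fit, DMSO baseline.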

Assay [17] is described as follows: BSK_3C_uPAR: BioMAP Diversity Plus: 3C Assay for Urokinase-type plasminogen activator receptor (uPAR) Biomarker Activity (AID 2282998). The note with it: BioMAP 3C HUVEC, uPAR biomarker ELISA; actives raise or lower the signal. In outline: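 Human umbilical vein endothelial primary cells were exposed to test chemical for 24 h. Cell-surface uPAR was then quantified by ELISA, and responses were fitted bidirectionally against DMSO as negative control and baseline.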
For orientation: In an ELISA, binding on a coated surface is turned into a signal by an enzyme label.

The nature of assay [18]: BSK_3C_VCAM1: BioMAP Diversity Plus: 3C Assay for Vascular cell adhesion molecule 1 (VCAM1) Biomarker Activity (AID 2282999). Particulars: BioMAP 3C HUVEC, VCAM1 ELISA, cytokine-stimulated; actives raise or lower the signal. In outline: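 Vascular primary endothelium (human umbilical vein) was exposed to chemicals and assayed 24 h later. VCAM-1 levels came from ELISA, with DMSO serving as baseline for bidirectional fitting.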

Several values for one entry are separate records, joined by “and”; a condition that tells them apart may be missing. Equal values may be shown once. Results filed as inconclusive are left out. Activity calls are given as the source filed them. The calls were made as follows, unless noted: active = hit-call score of the fitted dose curve at least 0.9, where 1 is the maximum; inactive = score below 0.9.

Cellular tumor antigen p53 (Homo sapiens), sequence (P04637 whole entry, looked up): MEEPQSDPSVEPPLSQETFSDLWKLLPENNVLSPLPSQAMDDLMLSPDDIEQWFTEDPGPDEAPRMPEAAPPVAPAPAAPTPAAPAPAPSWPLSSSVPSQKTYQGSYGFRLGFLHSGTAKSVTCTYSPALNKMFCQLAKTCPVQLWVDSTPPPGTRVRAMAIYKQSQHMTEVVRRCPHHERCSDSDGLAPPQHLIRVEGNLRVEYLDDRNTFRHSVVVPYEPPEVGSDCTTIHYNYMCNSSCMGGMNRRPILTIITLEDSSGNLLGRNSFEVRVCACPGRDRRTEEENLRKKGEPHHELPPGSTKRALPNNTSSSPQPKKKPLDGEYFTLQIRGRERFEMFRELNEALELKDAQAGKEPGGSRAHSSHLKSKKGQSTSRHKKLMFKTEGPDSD
Oxysterols receptor LXR-alpha (Homo sapiens), sequence (Q13133 whole entry, looked up, the tested form may be a part): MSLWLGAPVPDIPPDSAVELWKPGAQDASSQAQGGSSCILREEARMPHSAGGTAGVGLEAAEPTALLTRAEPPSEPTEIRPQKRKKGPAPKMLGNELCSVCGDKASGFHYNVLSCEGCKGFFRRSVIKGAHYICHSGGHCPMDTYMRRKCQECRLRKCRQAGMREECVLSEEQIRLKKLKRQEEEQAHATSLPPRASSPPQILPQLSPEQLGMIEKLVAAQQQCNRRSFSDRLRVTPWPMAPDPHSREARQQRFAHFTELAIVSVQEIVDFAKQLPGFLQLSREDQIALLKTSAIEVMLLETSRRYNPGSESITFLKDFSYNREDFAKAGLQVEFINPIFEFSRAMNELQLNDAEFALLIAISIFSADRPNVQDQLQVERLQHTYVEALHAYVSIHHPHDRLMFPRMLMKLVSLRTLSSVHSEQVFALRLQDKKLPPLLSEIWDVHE
Nuclear respiratory factor 1 (Homo sapiens), sequence (Q16656 whole entry, looked up): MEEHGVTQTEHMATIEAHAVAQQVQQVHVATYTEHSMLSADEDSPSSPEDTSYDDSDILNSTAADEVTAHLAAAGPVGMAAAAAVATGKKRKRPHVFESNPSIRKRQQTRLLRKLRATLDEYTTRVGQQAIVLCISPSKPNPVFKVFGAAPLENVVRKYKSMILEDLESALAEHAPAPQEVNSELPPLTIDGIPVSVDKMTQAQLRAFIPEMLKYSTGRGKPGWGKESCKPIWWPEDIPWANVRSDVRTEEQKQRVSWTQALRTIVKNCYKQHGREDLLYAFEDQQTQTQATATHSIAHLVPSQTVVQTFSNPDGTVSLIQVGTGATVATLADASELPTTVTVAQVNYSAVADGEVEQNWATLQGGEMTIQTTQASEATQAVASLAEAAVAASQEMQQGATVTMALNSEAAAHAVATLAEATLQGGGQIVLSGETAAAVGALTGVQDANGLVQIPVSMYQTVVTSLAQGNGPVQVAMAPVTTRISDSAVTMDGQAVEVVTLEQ
Nuclear receptor subfamily 4 group A member 2 (Homo sapiens), sequence (P43354 whole entry, looked up, the tested form may be a part): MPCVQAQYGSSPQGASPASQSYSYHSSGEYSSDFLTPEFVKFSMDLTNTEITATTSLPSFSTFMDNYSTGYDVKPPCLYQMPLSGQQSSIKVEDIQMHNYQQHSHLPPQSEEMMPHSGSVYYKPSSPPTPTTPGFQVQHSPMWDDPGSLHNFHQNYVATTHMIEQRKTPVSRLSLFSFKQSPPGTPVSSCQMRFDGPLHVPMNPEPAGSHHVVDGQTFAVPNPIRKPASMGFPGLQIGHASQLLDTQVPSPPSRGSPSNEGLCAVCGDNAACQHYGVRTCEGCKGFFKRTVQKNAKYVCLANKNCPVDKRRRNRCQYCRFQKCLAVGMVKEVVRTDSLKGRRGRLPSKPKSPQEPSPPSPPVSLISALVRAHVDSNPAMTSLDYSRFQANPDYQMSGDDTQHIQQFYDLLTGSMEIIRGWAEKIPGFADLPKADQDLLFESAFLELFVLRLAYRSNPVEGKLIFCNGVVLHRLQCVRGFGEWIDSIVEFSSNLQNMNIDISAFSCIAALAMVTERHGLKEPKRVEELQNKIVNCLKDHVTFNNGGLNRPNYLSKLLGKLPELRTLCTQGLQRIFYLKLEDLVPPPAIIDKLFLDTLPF
Hepatocyte nuclear factor 4-alpha (Homo sapiens), sequence (P41235 whole entry, looked up, the tested form may be a part): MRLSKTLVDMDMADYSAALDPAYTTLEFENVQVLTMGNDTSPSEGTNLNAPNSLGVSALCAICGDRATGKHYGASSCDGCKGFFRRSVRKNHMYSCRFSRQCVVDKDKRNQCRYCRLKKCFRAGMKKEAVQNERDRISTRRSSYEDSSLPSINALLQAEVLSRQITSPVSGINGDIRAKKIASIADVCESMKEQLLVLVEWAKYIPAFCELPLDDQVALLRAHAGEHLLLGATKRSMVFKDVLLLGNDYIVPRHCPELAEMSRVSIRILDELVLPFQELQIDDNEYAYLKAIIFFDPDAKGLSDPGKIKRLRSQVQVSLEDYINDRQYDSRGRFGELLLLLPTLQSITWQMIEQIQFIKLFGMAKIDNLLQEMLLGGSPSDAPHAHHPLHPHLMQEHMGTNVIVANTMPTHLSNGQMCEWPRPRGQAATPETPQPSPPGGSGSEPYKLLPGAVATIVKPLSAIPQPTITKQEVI
Oxysterols receptor LXR-beta (Homo sapiens), sequence (P55055 whole entry, looked up, the tested form may be a part): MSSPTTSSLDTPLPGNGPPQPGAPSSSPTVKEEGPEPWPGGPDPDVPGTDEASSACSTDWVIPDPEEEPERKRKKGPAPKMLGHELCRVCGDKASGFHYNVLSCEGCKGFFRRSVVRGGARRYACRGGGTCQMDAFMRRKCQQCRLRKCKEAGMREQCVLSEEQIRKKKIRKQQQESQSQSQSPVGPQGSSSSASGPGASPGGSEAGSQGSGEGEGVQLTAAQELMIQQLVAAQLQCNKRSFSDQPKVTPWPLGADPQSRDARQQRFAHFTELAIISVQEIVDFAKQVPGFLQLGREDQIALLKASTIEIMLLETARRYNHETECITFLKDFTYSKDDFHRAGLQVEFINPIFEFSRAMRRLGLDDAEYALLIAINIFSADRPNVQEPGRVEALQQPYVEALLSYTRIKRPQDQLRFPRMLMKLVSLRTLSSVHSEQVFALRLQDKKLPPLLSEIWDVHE
Glucocorticoid receptor (Homo sapiens), sequence (P04150 whole entry, looked up): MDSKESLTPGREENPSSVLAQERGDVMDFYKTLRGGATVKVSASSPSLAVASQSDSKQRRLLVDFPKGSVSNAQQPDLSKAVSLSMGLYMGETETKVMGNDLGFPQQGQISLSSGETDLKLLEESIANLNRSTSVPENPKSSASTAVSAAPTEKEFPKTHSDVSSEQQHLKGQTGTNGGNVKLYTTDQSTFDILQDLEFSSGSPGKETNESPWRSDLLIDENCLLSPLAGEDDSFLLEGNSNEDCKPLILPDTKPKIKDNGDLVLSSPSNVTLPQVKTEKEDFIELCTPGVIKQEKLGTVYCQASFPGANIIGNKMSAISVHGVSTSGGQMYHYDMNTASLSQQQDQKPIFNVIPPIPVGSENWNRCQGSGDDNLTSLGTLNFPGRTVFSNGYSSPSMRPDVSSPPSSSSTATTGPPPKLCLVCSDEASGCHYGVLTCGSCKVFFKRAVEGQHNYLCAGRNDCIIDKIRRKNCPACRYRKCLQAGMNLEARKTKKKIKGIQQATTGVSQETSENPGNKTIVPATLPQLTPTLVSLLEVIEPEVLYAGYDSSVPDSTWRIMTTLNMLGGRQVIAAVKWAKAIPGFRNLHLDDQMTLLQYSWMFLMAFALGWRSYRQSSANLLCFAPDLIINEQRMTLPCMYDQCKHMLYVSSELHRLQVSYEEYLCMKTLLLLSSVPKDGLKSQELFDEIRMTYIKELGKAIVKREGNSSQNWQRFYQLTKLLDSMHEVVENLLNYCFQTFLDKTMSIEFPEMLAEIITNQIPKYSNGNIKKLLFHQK
Myc proto-oncogene protein (Homo sapiens), sequence (P01106 whole entry, looked up): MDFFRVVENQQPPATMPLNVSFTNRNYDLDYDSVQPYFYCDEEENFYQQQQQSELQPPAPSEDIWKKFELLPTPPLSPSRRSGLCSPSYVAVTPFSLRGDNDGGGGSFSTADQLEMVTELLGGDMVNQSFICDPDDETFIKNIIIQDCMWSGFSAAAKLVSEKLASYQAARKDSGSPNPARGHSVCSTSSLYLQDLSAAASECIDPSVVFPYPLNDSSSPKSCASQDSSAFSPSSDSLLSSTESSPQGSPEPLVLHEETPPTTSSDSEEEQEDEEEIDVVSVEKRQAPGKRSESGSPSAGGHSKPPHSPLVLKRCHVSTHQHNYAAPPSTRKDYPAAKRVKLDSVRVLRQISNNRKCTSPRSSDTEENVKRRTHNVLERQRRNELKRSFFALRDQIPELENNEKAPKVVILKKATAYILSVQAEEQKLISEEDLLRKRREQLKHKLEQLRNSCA
Transcriptional activator Myb (Homo sapiens), sequence (P10242 whole entry, looked up): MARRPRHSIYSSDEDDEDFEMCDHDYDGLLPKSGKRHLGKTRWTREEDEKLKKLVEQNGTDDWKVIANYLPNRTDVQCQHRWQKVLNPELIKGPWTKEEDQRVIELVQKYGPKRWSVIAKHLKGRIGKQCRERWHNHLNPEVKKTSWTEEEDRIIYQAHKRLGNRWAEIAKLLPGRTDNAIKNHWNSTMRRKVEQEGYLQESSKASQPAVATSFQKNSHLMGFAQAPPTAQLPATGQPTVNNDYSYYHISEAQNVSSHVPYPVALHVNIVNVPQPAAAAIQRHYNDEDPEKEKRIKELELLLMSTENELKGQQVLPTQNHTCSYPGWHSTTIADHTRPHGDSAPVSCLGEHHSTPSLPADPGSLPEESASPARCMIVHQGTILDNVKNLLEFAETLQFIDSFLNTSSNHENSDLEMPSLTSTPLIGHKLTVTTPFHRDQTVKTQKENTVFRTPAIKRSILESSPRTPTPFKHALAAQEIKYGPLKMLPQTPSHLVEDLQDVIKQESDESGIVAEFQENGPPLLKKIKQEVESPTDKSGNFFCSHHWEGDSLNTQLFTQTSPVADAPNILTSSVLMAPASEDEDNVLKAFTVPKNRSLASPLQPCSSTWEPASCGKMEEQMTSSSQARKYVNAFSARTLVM

Take `O=C(O)CCCC(=O)O`: the compound was classed as inactive in assay [1], in assay [2], in assay [3], in [4], in [5] and in [6]. The outcome in [7], in [8], in assay [9], in assay [10], in assay [11] and in [12] was inactive.
Regarding `CC(C)=CCCC(C)=CC#N`, the outcome in assay [1], in assay [13], in assay [4], in assay [5], in assay [6] and in assay [7] was inactive. In addition, the outcome in [8], in [9], in assay [10], in [14], in assay [11] and in assay [12] was inactive.
Regarding `CCCCCC[C@@H](O)C/C=C\CCCCCCCC(=O)OCC(O)CO` (stereo partly specified), the compound was classed as inactive in [1], in assay [2], in assay [3], in assay [9], in assay [15] and in assay [11]. Also, the AC50 (usually the concentration giving half of the maximal activity seen) in assay [6] was 132 µM (active); in [7] it was 145 µM (active); in [8] it was 179 µM (active); in assay [10], 162 µM (active); in assay [14], 87.9 µM (active); in assay [12], 181 µM (active).
For `CCCCOCCOCCOC(C)=O`, the compound was classed as inactive in assay [1], in assay [2], in assay [5], in assay [7], in [8] and in [9]. Also, the compound was called inactive in assay [10], in [15], in [11] and in assay [12].
Consider `O=C(OCCc1ccccc1)c1ccccc1`, for which the outcome in assay [1], in [13], in assay [4], in assay [5], in [7] and in assay [8] was inactive. Moreover, the call in [9], in assay [10], in assay [11] and in assay [12] was inactive.
For the compound `C=CC(=O)OCCCCCCCCCC`, the call in [1], in assay [13], in assay [5], in assay [6], in assay [7] and in assay [9] was inactive. The call in assay [10], in assay [11] and in assay [12] was inactive. Besides, the AC50 in assay [14] was 94.5 µM (active).
With `c1ccc(Nc2cccc3ccccc23)cc1`, the outcome in assay [1], in assay [2], in [4], in [5] and in assay [6] was inactive. The AC50 in assay [7] was 33.4 µM (active); in [8], 52.1 µM (active); in [9], 50.1 µM (active); in assay [10], 46.7 µM (active); in [11], 53.3 µM (active); in [12], 57.1 µM (active). Also, the AC50 in [16] is 36.1 µM (active) and 34.1 µM (active); in [17] it was 27.6 µM (active) and 24.7 µM (active); in assay [18], 36.8 µM (active) and 36.9 µM (active).
As for `Nc1cccc(N)n1`, the result in [1], in assay [3], in assay [4], in [5], in assay [6] and in [7] was inactive. Moreover, the outcome in assay [8], in assay [9], in [10], in [14], in assay [11] and in [16] was inactive. In [17], the result was inactive.
With `Oc1ccc(-c2ccccc2)c(Cl)c1`, the compound was classed as inactive in [1], in [13], in assay [2], in assay [5], in assay [7] and in assay [10]. In addition, the result in [15] and in [12] was inactive. The results for the AC50 in [9], in assay [14] and in assay [11] were 33.4 µM (active), 22.7 µM (active) and 52.3 µM (active), respectively.
Regarding `C=CC(C)(O)CC/C=C(\C)CC` (stereo unspecified), the result in [1], in assay [13], in assay [2], in [5], in assay [7] and in assay [8] was inactive. Moreover, the compound was called inactive in assay [9], in assay [10], in assay [15], in assay [14], in assay [11] and in [12].

The values are drawn from PubChem BioAssay (EPA / NIEHS).
